Screening results from PubChem BioAssay.
Shown are actives, neighbours in structure and some others; about 2.7% of the full set was active somewhere.
EWS-Fli block: EWS/Fli transcriptional activity inhibition. A673 NR0B1-luciferase reporter, viability-normalised. inhibition, % at 12.6 µM. 350,000 compounds, 0.67% hits. AID 651661;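 active means mean inhibition of at least 50% after viability correction, with every replicate also passing that limit; inconclusive means mean reaches 50% but only one of two replicates passes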;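 further: firefly luciferase signal divided by Alamar Blue viability fluorescence both relative to DMSO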
GSIS activator: primary screen for activators of insulin secretion dependent on glucose, INS-1E cells, GLuc reporter luminescence; INS-1E GLuc reporter insulin secretion, 2-3 h; activation, % at 16.6 µM; AID 743287; 370,000 compounds, 0.61% hits;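 active means lowest replicate activation of at least 40%, so every replicate reaches that level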
CFTR F508del cor: correctors of CFTR F508del function in bronchial epithelial cells; CFBE cells, YFP halide quenching; stimulated with forskolin plus potentiator P3; % fluorescence drop versus neutral controls; activity (quench increase), % at 7.58 µM; 350,000 compounds, 0.36% hits; AID 720511;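 active means mean added fluorescence quench of at least 8% versus neutral control, with both replicates also reaching 8%; inconclusive means only one of the mean or replicate conditions met; inactive means mean below 8% and not both replicates reaching 8%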;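 further: cells transiently co-express mutant CFTR-F508del with the halide-sensitive YFP; corrector assay measuring rescue of mutant channel to the surface after 24 h compound exposure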
PAX8 reporter: lowers PAX8-driven luciferase in RMG-I cells. RMG-I TPO-luciferase reporter, SteadyGlo, 24 h. inhibition, % at 12.6 µM. 360,000 compounds, 1.2% hits. AID 652154;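 active means mean replicate inhibition at least 60% with every replicate also reaching 60%; inconclusive means only one of the two criteria is met; inactive means mean below 60% and not all replicates reaching 60%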;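 further: luciferase light reporting Pax8 driven TPO promoter activity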
PGC1a acetyl inh: lowers PGC1a acetylation signal in U2OS cells | inhibition, % at 15.6 µM | 350,000 compounds, 0.17% hits | AlphaScreen anti-acetyl-lysine; with virally co-expressed GCN5 acetyltransferase;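 active means every replicate shows inhibition of at least 40%; inconclusive means mean inhibition at least 40% but some replicate below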
Env fusion inh: HIV envelope-mediated fusion inhibition; HeLa-JRFL Env/CEM21 cell fusion, luciferase; inhibition, % at 12.3 µM; 360,000 compounds, 1.1% hits; AID 651610;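 active means mean replicate inhibition score of at least 50 and every replicate individually at or above 50; inconclusive means only one of the two criteria met; inactive means mean below 50 and not all replicates reaching 50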
Large screens that a line does not name were inactive.

Cc1cc(Nc2cc(Cl)nc(Sc3ccc(NC(=O)C4CC4)cc3)n2)n[nH]1	PAX8 reporter 75 (no result: PGC1a acetyl inh)
CCCCc1c(-c2ccccc2OC)ncn1Cc1ccc(Cl)cc1Cl	none (no result: GSIS activator, PGC1a acetyl inh)
CCCCC[C@H](O)/C=C/[C@H]1CCC(=O)[C@@H]1CCCCCCC(=O)N1CCCCC1CO (some centres not stated)	PAX8 reporter 70
C[C@@H]1CN([C@H](C)CO)C(=O)c2ccccc2-c2ccccc2CO[C@@H]1CN(C)Cc1ccccc1C(F)(F)F	PAX8 reporter 75 (no result: Env fusion inh)
COc1cccc(S(=O)(=O)N(C)C[C@H]2Oc3cc(C4=CCCCC4)ccc3S(=O)(=O)N([C@@H](C)CO)C[C@@H]2C)c1	none
O=C1Nc2ccccc2C1Cc1ccccc1 (configuration not stated)	none (no result: PGC1a acetyl inh)
O=C1O[C@@H](c2ccccc2)[C@@H](c2ccccc2)N2[C@@H](c3ccccc3OCCO)[C@]3(C(=O)Nc4ccc(C#CCCO)cc43)[C@@H](C(=O)N3CCCCCCC3)[C@H]12	PAX8 reporter 93 (no result: GSIS activator, PGC1a acetyl inh)
CCOc1ccc2ccccc2c1/C=N/n1cncn1	none (no result: EWS-Fli block, CFTR F508del cor)
N#CCCNC(=O)Cn1c(COc2ccc(Cl)cc2)nc2ccccc21	PAX8 reporter 69.7 (no result: GSIS activator, Env fusion inh)
CN(C)c1ccc(C(=O)c2ccccc2)cc1	none (no result: EWS-Fli block, GSIS activator, CFTR F508del cor, PAX8 reporter)
O=C(Cc1ccc([N+](=O)[O-])cc1)N1CCN=C1SCc1ccccc1	none (no result: CFTR F508del cor, PGC1a acetyl inh)
COc1ccc(C(=O)C(CCCCC(CN(C)C)C(=O)c2ccc(OC)cc2)CN(C)C)cc1 (configuration not stated)	none (no result: EWS-Fli block, GSIS activator, CFTR F508del cor, PAX8 reporter, Env fusion inh)
C[C@H](CO)N1C[C@H](C)[C@@H](CN(C)Cc2ccncc2)OCCCC[C@H](C)Oc2ccc(NC(=O)Nc3ccc(C(F)(F)F)cc3)cc2C1=O	none
O=S(=O)(c1ccccc1)N1CCCCN2[C@H](CO)[C@@H](c3ccc(-c4ccccc4F)cc3)[C@@H]2C1	none (no result: EWS-Fli block, CFTR F508del cor, PAX8 reporter, PGC1a acetyl inh, Env fusion inh)
COCC(=O)N1CC2(C1)CN(Cc1cc(F)ccc1F)[C@@H](CO)c1c2c2ccc(OC)cc2n1C	none (no result: PAX8 reporter, Env fusion inh)
COCC(=O)Nc1ccc2c(c1)OC[C@H](C)N(Cc1cccnc1)C[C@@H](C)[C@@H](OC)CN(C)C2=O	none
COc1ccc(NC(=O)C(C)(C)Oc2ccc(Cl)cc2)cn1	none (no result: PGC1a acetyl inh, Env fusion inh)
O=C1Nc2ccccc2/C1=N\N=C\C1=C(N2CCOCC2)C(=C\c2ccccc2)/CC1	Env fusion inh 64 (no result: EWS-Fli block, GSIS activator, CFTR F508del cor, PAX8 reporter)
CCCN1Cc2cccc(C(=O)NCc3ccccc3OC)c2C1=O	none (no result: EWS-Fli block, GSIS activator, CFTR F508del cor)
C[C@H]1CCCCO[C@@H](CN(C)Cc2ccncc2)[C@@H](C)CN([C@@H](C)CO)C(=O)c2cc(NC(=O)Nc3ccc(C(F)(F)F)cc3)ccc2O1	PAX8 reporter 81
Cc1ccc2nc(N3CCN(C(=O)CCCC(=O)O)CC3)nc(-c3ccccc3)c2c1	GSIS activator 57 (no result: PGC1a acetyl inh)
OC[C@H]1CC[C@@H]2O[C@H](CCc3ccc(C#CCc4ccccc4)cc3)[C@@H](n3cc(-c4ccccc4)nn3)C[C@@H]2O1	PAX8 reporter 71 (no result: GSIS activator, Env fusion inh)
COc1ccc(NC(=O)Nc2ccc3c(c2)CC(=O)N([C@H](C)CO)C[C@@H](C)[C@H](CN(C)Cc2ccc(C(=O)O)cc2)O3)cc1	none (no result: PAX8 reporter)
Cc1cc(NC(=O)CN2C(=O)NC3(CCCCCC3)C2=O)ccc1Br	CFTR F508del cor 31.8 (no result: Env fusion inh)
CCc1nc2nc(C)cc(C)n2c1Nc1ccc(OC)cc1	none (no result: PGC1a acetyl inh)
C[C@@H]1CCCCO[C@H](CN(C)S(=O)(=O)c2ccc(Cl)cc2)[C@@H](C)CN([C@@H](C)CO)C(=O)c2cc(NC(=O)CCC(F)(F)F)ccc2O1	PAX8 reporter 93
Cc1ccc(S(=O)(=O)N(C)C[C@@H]2Oc3ccc(NC(=O)Nc4ccc(C(F)(F)F)cc4)cc3CC(=O)N([C@@H](C)CO)C[C@H]2C)cc1	none
C[C@H]1CN([C@@H](C)CO)C(=O)c2c(c3ccccc3n2C)-c2ccccc2CO[C@@H]1CN(C)C(=O)Nc1ccc(F)cc1	none
Cc1ccc(NC(=O)c2cc3ccccc3oc2=N)cc1	EWS-Fli block 69 (no result: PGC1a acetyl inh)
O=C(CC1CC1)N[C@H]1CC[C@@H](CCNS(=O)(=O)c2ccc(Cl)cc2)O[C@@H]1CO	PGC1a acetyl inh 67
C[C@H]1CN([C@@H](C)CO)S(=O)(=O)c2ccc(C#Cc3ccc(F)cc3)cc2O[C@@H]1CN(C)C(=O)NC1CCCCC1	PAX8 reporter 91.2
O=C(CCCN1C(=O)/C(=C/c2cccc(Br)c2)SC1=S)Nc1ccccn1	PAX8 reporter 110 (no result: EWS-Fli block, GSIS activator, CFTR F508del cor)
O=C(NC1CCCC1)N1CC(=O)N2[C@H](CO)[C@@H](c3ccc(-c4cccc(F)c4)cc3)[C@H]2C1	none
COc1cc(/C=N/NC(N)=S)ccc1OC(=O)c1ccc(C)cc1	PAX8 reporter 80.8 (no result: EWS-Fli block, CFTR F508del cor, PGC1a acetyl inh)
CN1C(=O)c2cc(NC(=O)C3CCOCC3)ccc2OC[C@@H]2O[C@@H](CC(=O)NCc3ccc4c(c3)OCO4)CC[C@H]21	none (no result: CFTR F508del cor, PGC1a acetyl inh)
Cc1c(NC(=O)C(C)OC(=O)c2c3c(nc4ccccc24)CCC3)c(=O)n(-c2ccccc2)n1C (configuration not stated)	PAX8 reporter 73 (no result: PGC1a acetyl inh, Env fusion inh)
Nc1c(Cl)cnn(-c2ccccc2)c1=O	none
COc1ccc(N=C2S/C(=C\c3ccc(N4CCOCC4)o3)C(=O)N2CCc2c[nH]c3ccccc23)cc1	PGC1a acetyl inh 62 (no result: EWS-Fli block, GSIS activator, CFTR F508del cor, PAX8 reporter, Env fusion inh)
COc1cccc(CNC(=O)C[C@H]2CC[C@@H](NC(=O)C3CCOCC3)[C@@H](CO)O2)c1	none
CC(C)COc1ccc(Br)cc1CNC(C)(C)C	GSIS activator 51 (no result: PGC1a acetyl inh)
O=C(c1ccco1)N1CCN(c2nc(C(F)(F)F)nc3c2nnn3Cc2ccccc2)CC1	Env fusion inh 67.2 (no result: EWS-Fli block, CFTR F508del cor, PAX8 reporter, PGC1a acetyl inh)
CCNC(=O)C[C@@H]1CC[C@@H]2[C@@H](COc3ccc(NS(C)(=O)=O)cc3C(=O)N2C)O1	none
CCN(CC(=O)Nc1cc(Cl)ccc1C)C(=O)C1CCN(c2ncnc3sc(C)c(C)c23)CC1	Env fusion inh 60.6 (no result: GSIS activator)
Cc1ccccc1OCc1nnc(SCc2cc(=O)[nH]c3ccccc23)n1-c1ccccc1	PAX8 reporter 71 (no result: Env fusion inh)
COc1ccc(S(=O)(=O)Nc2ccc3c(c2)CC(=O)N([C@@H](C)CO)C[C@@H](C)[C@@H](CN(C)Cc2ccc(C(=O)O)cc2)O3)cc1	none
C/C(=N\NC(=O)c1cccc(Br)c1)c1ccc(Br)cc1	GSIS activator 56 (no result: EWS-Fli block, CFTR F508del cor)
CC(C(=O)O)N(C(=O)c1ccccc1)c1ccc(F)cc1 (configuration not stated)	CFTR F508del cor 10.0
C[C@H](CO)N1C[C@H](C)[C@@H](CN(C)Cc2ccc(Oc3ccccc3)cc2)Oc2ccc(NC(=O)Nc3ccc(C(F)(F)F)cc3)cc2C1=O	none (no result: PAX8 reporter, Env fusion inh)
C[C@H]1CN([C@@H](C)CO)S(=O)(=O)c2ccc(C#Cc3ccccc3)cc2O[C@H]1CN(C)CC1CC1	none (no result: PAX8 reporter)
O=C(Nc1ccc(N2CCOCC2)c(S(=O)(=O)Nc2ccccc2Cl)c1)c1ccc(F)cc1	none
CC1(C)Cc2c(cnn2-c2ccccc2)C(NC(=O)CCN2CCCC2=O)C1 (configuration not stated)	GSIS activator 41 (no result: PGC1a acetyl inh)
COc1ccc(C(=O)NN(C)c2nc(C(F)(F)F)nc3ccccc23)cc1	EWS-Fli block 56, PAX8 reporter 94
O=C(C[C@@H]1CC[C@H]2[C@@H](COC[C@@H](O)CN2C(=O)Nc2ccc(F)cc2)O1)NC1Cc2ccccc2C1	none (no result: Env fusion inh)
CCOCCOC(=O)c1[nH]c2c(c1C)C(=O)CC(c1ccccc1)C2 (configuration not stated)	EWS-Fli block inconclusive, PAX8 reporter 82
